Consider five molecules from PubChem BioAssay (NCATS).

For assay [1], the target named is Cytochrome P450 2D6 (Homo sapiens) (UniProt P10635). The experiment in a line: Cytochrome P450 family 2 subfamily D member 6 (CYP2D6) small molecule antagonists: luciferase biochemical (cell-free) qHTS assay (AID 1645840). Note: nearly all actives have a fitted effect of over 55% in size. Note: potency is the fitted concentration of half-maximal effect. An outline of the steps: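 P450-Glo luminescent screen: recombinant CYP2D6 enzyme–proluciferin substrate mix preincubated with compound 10 min at room temperature, then NADPH regeneration added for 1 h at room temperature. Detection reagent added for 20 min; luciferin light read as relative luminescence units.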

In assay [2] the target is Cytochrome P450 2C9 (Homo sapiens) (UniProt P11712). The experiment in a line: Cytochrome P450 family 2 subfamily C member 9 (CYP2C9) small molecule antagonists: luciferase biochemical (cell-free) qHTS assay (AID 1645842). Note: nearly all actives have a fitted effect of over 55% in size. Note: potency is the fitted concentration of half-maximal effect. In short, it runs like this: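 Luminescence, after 20 min with luciferin detection reagent, reflected CYP2C9 turnover during a 1 h NADPH-driven reaction at 37C. Enzyme-substrate mix contained 0.4% bovine serum albumin and was preincubated with compound 10 min at room temperature.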
On the technique in general: qHTS replaces the single test concentration by a dilution series.

Assay [3] is described as follows: Primary qHTS for inhibitors of nuclear receptor binding SET domain protein 2 (NSD2) in an isogenic RCH-ACV NSD2 p.E1099K mutant (9B) (AID 1645876; active = well fitted curve in the direction sought with a large enough effect; an effect the other way counts as inactive or inconclusive; note: nearly all actives have a fitted effect of over 70% in size; note: potency is the fitted concentration of half-maximal effect).
Assay [4] can be described thus: Primary qHTS for inhibitors of nuclear receptor binding SET domain protein 2 (NSD2) in an RCH-ACV wild type WT cells (2C) (AID 1645877; active = well fitted curve in the direction sought with a large enough effect; an effect the other way counts as inactive or inconclusive; note: nearly all actives have a fitted effect of over 70% in size; note: potency is the fitted concentration of half-maximal effect).
The target in assay [5] is Catechol O-methyltransferase (Homo sapiens) (UniProt P21964). The experiment in a line: Confirmatory Screen for Target Class Profiling of Small Molecule Inhibitors of Methyltransferases (AID 1745852). Particulars: MTase-Glo luminescence, SAH detection, recombinant enzyme; measured here: COMT max response; stronger effect = lower value.

Each structure is given as a SMILES string. Results filed as inconclusive are left out. Active and inactive are the calls of the source. Unless noted, calls come from the whole dose curve; as a rule, active = well fitted curve in the direction sought with a large enough effect in the repeat runs; inconclusive = weak or mixed curves; inactive = no such curve, though single readings can be large; an effect the other way counts as inactive or inconclusive.

Cytochrome P450 2C9 (Homo sapiens), sequence (P11712 whole entry, looked up): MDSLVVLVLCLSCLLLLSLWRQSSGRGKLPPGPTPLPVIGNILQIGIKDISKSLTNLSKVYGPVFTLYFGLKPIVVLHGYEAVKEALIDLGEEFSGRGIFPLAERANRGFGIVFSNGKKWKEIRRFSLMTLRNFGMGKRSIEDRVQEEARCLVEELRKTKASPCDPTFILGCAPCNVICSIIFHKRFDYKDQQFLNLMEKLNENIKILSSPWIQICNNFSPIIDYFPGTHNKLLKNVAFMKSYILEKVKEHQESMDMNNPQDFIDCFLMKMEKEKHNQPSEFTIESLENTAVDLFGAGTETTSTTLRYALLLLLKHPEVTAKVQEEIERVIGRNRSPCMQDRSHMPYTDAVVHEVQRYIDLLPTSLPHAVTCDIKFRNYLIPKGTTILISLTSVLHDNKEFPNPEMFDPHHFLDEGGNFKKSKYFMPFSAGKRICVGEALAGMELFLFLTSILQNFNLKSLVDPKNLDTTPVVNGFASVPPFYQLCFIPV
Cytochrome P450 2D6 (Homo sapiens), sequence (P10635 whole entry, looked up): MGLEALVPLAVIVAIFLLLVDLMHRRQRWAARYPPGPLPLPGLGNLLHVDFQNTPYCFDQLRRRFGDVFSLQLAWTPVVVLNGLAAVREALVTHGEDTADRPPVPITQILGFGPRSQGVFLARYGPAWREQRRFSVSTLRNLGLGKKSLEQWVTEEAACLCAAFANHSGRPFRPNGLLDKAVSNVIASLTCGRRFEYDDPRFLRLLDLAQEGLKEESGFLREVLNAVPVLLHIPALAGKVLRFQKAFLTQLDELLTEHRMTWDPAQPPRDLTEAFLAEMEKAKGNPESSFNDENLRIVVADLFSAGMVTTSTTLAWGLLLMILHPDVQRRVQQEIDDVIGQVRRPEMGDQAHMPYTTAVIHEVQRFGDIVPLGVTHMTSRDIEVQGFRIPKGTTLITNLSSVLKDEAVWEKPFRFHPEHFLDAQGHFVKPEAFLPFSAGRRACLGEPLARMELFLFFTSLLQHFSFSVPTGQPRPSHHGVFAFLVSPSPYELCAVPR
Catechol O-methyltransferase (Homo sapiens), sequence (P21964 whole entry, looked up): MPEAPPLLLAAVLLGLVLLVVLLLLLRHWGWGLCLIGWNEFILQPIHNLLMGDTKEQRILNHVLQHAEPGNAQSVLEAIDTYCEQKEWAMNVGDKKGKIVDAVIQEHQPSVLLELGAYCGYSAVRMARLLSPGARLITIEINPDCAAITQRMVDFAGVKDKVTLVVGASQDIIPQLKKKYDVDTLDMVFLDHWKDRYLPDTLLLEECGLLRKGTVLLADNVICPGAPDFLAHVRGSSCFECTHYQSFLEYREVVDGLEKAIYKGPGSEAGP

In the case of `CC(C)(F)C[C@@H](N[C@@H](c1ccc(-c2ccc(S(C)(=O)=O)cc2)cc1)C(F)(F)F)C(=O)NC1(C#N)CC1`, the values for the Potency in assay [1] and in assay [2] were 2680 nM (active) and 19000 nM (active), respectively. In addition, the Potency entry in assay [3] and in assay [4] was “inactive” each time.

`Cc1cccc(S(=O)(=O)N2CCC[C@@H]2CCN2CCC(C)CC2)c1`: the Potency in assay [1] is 2390 nM (active). Moreover, the Potency result in assay [2], in assay [3] and in assay [4] was “inactive” throughout.

Consider `O=C(CCc1nnc2n(Cc3ccc(Cl)cc3)c(=O)c3ccccc3n12)NCCC1=CCCCC1`, for which the Potency in assay [1] was 7560 nM (active); in assay [2], 4770 nM (active). For the same molecule, the Potency entry in assay [3] and in assay [4] was “inactive” in each case.

With `Cc1ccc(-c2ccc3c(ccc4sc5c(c43)NC[C@@H](C)NC5=O)n2)cn1`, the Potency entry in assay [1] and in assay [2] was “inactive” in each case. In assay [4], the Potency is 16600 nM (active).

For the molecule `COc1cccc(-c2cc(NCc3ccc4c(c3)OCO4)nc(N)n2)c1`, the Potency in assay [1] is 756 nM (active); in assay [2] it was 2680 nM (active); in assay [3], 205 nM (active); in assay [4] it was 163 nM (active). In assay [5], the activity is -1.69%.
